In PubChem BioAssay (EPA / NIEHS):
Values joined by “and” are separate entries in the source; they are usually repeats but may differ in a detail not shown here. Equal entries are not always repeated. Results filed as inconclusive are left out. The source holds several records for some structures; these can differ, active in one and inactive in another. Active and inactive are the calls of the source. The calls were made as follows, unless noted: active = hit-call score of the fitted dose curve at least 0.9, where 1 is the maximum; inconclusive = response in the unintended direction; inactive = score below 0.9.

Assays:
[1] = target: Oxysterols receptor LXR-alpha (Homo sapiens) (UniProt Q13133); assay: ATG_LXRa_TRANS: Attagene TRANS-FACTORIAL HepG2 Assay for human Liver X Receptor alpha (LXRa) (AID 2282980); conditions: HepG2 Attagene TRANS reporter, LXRa transactivation
Chain of Oxysterols receptor LXR-alpha (Homo sapiens) (Q13133 whole entry, looked up, the tested form may be a part): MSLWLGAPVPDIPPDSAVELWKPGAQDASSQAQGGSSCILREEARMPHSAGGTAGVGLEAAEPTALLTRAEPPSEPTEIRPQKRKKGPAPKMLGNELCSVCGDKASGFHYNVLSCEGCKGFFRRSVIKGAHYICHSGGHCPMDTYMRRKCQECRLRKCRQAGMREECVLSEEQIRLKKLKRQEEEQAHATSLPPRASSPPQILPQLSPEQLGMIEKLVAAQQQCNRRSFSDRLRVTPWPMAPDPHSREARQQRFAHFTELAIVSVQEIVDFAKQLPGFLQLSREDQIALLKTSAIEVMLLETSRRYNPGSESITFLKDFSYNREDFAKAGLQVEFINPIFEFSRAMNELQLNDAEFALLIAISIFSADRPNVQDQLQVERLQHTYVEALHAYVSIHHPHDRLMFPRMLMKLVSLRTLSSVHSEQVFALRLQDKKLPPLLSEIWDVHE
In short: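 HepG2 cells were transiently transfected with multiplexed reporter units driven by chimeric LXRa–GAL4 fusion proteins, then dosed for 24 h. Reporter mRNA was quantified by RT-PCR, fluorescent labelling and capillary electrophoresis; gain of signal fitted against DMSO baseline.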

[2] = target: Oxysterols receptor LXR-beta (Homo sapiens) (UniProt P55055); assay: ATG_LXRb_TRANS: Attagene TRANS-FACTORIAL HepG2 Assay for human Liver X Receptor beta (LXRb) (AID 2282981); conditions: HepG2 Attagene TRANS GAL4-LXRb reporter, mRNA
Chain of Oxysterols receptor LXR-beta (Homo sapiens) (P55055 whole entry, looked up, the tested form may be a part): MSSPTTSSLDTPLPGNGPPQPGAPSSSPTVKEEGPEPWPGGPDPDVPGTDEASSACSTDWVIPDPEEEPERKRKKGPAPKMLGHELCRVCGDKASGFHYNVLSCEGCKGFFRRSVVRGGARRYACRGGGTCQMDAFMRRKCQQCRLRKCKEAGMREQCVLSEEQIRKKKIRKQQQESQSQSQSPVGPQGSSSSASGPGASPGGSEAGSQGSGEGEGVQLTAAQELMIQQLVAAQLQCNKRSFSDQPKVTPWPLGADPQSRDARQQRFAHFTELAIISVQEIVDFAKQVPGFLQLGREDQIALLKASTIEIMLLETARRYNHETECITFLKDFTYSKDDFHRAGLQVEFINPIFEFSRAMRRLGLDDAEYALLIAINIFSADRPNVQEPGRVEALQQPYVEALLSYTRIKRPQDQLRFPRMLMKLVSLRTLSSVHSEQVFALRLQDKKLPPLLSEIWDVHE
In short: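 Multiplexed reporter assay, HepG2, 24 h dosing. Fluorescence of labelled RT-PCR products after capillary electrophoresis gives transcript level; positive fitting direction relative to DMSO.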

[3] = target: Hepatocyte nuclear factor 4-alpha (Homo sapiens) (UniProt P41235); assay: ATG_HNF4a_TRANS: Attagene TRANS-FACTORIAL HepG2 Assay for human Hepatocyte Nuclear Factor 4 alpha (HNF4a) (AID 2282982); conditions: HepG2 HNF4a transactivation reporter, mRNA readout
Chain of Hepatocyte nuclear factor 4-alpha (Homo sapiens) (P41235 whole entry, looked up, the tested form may be a part): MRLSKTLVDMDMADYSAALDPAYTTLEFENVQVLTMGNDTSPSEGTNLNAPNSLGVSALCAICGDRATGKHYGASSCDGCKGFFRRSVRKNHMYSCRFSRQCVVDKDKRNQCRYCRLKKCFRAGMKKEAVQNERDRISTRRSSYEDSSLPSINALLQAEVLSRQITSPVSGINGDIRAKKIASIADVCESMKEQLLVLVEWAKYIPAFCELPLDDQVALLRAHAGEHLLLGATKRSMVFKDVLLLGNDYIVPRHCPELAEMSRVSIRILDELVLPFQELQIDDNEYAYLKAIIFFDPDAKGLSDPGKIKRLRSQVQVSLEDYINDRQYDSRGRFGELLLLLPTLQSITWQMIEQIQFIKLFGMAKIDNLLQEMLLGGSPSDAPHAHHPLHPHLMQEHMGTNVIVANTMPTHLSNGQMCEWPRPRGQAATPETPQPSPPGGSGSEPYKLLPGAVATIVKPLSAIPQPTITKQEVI
In short: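 Endpoint reflects transcriptional activation of a GAL4-UAS reporter by an HNF4a-GAL4 chimera in transfected HepG2 cells, 24 h post-dosing. Fluorescence from RT-PCR products separated by capillary electrophoresis; DMSO baseline.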

[4] = ATG_M_06_TRANS: Attagene TRANS-FACTORIAL HepG2 Assay for M06 Transcription Factor (Internal Marker) (AID 2282983); conditions: HepG2 Attagene TRANS M06 internal marker reporter;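 as to AC50: potency for rise in reporter mRNA above DMSO baseline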
In short: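 In this multiplexed HepG2 system, compounds are incubated 24 h with cells carrying GAL4-UAS reporter units. Reporter RNA is amplified and resolved by capillary electrophoresis, and induction is scored against DMSO.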

[5] = ATG_M_32_TRANS: Attagene TRANS-FACTORIAL HepG2 Assay for M32 Transcription Factor (Internal Marker) (AID 2282984); conditions: HepG2 Attagene TRANS M32 internal marker reporter
In short: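 Internal-marker readout from a multiplexed transcription reporter panel. HepG2 cells were transfected with GAL4-UAS reporter units, treated 24 hours, and reporter transcript levels determined by fluorescence after RT-PCR and capillary separation.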

[6] = target: Nuclear receptor subfamily 4 group A member 2 (Homo sapiens) (UniProt P43354); assay: ATG_NURR1_TRANS: Attagene TRANS-FACTORIAL HepG2 Assay for human Nuclear Receptor Related Protein 1 (NURR1) (AID 2282985); conditions: HepG2 Attagene TRANS reporter, mRNA readout
Chain of Nuclear receptor subfamily 4 group A member 2 (Homo sapiens) (P43354 whole entry, looked up): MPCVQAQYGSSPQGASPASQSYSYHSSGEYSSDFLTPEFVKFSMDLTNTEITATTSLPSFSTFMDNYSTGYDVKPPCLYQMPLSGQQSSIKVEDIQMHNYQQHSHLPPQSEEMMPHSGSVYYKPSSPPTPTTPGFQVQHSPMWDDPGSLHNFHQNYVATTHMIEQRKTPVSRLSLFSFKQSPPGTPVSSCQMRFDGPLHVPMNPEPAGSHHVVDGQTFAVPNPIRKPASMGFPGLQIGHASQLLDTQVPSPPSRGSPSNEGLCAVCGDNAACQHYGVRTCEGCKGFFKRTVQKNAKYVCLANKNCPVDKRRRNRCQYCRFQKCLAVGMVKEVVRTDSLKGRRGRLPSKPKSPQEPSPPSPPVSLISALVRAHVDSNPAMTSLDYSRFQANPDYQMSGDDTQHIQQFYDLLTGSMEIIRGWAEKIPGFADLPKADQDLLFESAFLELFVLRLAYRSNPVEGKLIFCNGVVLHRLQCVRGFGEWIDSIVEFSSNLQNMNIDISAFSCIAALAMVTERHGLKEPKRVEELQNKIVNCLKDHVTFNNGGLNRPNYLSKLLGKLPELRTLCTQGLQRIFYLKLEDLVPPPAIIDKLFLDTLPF
In short: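 Endpoint: reporter mRNA increase relative to DMSO. HepG2 cells transfected with reporter units, treated 24 h; RNA processed by RT-PCR, labelling, HpaI digestion and capillary electrophoresis.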

[7] = target: Transcriptional activator Myb (Homo sapiens) (UniProt P10242); assay: ATG_Myb_CIS: Attagene CIS-FACTORIAL HepG2 Assay for human Myeloblastosis (Myb) Proto-Oncogene Transcription Factor (AID 2282986; active = hit-call score of the fitted dose curve at least 0.9, where 1 is the maximum; inactive = score below 0.9); conditions: HepG2 Attagene CIS-FACTORIAL Myb reporter transcription; actives raise or lower the signal
Chain of Transcriptional activator Myb (Homo sapiens) (P10242 whole entry, looked up): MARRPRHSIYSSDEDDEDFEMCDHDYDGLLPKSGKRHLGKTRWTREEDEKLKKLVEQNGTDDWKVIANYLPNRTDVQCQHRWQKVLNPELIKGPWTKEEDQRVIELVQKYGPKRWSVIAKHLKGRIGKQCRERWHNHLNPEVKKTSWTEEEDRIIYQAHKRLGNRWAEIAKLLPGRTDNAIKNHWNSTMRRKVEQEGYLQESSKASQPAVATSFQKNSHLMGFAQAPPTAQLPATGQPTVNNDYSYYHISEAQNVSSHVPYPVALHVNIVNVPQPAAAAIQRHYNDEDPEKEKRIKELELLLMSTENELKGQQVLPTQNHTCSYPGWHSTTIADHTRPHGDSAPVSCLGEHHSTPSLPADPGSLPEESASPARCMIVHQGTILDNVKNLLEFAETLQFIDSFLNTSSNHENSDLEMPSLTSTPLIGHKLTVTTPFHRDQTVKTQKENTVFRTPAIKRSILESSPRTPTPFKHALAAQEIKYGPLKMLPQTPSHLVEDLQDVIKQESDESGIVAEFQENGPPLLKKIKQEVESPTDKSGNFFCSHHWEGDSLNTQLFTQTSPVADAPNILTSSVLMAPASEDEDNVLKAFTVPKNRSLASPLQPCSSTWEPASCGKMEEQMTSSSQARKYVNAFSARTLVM
In short: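 Endogenous transcription factor activity at a Myb-responsive cis element is reported in human liver HepG2 cells after 24 h chemical treatment. Reporter mRNA is detected by RT-PCR and capillary electrophoresis fluorescence, with DMSO as baseline.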

[8] = target: Nuclear respiratory factor 1 (Homo sapiens) (UniProt Q16656); assay: ATG_NRF1_CIS: Attagene CIS-FACTORIAL HepG2 Assay for human Nuclear Respiratory Factor 1 (NRF1) Orphan Gene (AID 2282987; active = hit-call score of the fitted dose curve at least 0.9, where 1 is the maximum; inactive = score below 0.9); conditions: HepG2 NRF1 cis-element reporter, Attagene multiplex; actives raise or lower the signal
Chain of Nuclear respiratory factor 1 (Homo sapiens) (Q16656 whole entry, looked up): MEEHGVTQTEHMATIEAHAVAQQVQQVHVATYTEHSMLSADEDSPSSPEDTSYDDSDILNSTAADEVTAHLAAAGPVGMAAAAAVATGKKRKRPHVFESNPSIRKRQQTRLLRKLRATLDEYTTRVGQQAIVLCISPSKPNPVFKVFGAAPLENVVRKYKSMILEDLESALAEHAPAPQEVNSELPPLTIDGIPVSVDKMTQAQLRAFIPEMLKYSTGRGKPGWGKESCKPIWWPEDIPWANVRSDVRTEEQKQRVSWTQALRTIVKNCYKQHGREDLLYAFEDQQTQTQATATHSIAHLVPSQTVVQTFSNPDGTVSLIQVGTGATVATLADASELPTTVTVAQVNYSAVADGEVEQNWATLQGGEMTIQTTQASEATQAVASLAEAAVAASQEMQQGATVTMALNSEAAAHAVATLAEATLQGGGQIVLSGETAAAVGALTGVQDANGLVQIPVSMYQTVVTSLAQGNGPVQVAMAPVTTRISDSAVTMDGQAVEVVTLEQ
In short: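 Human hepatoma HepG2 cells carrying transfected promoter-regulated reporter units were incubated with test chemicals for 24 h. Reporter transcripts were measured by RT-PCR plus capillary electrophoresis, and endpoints derived by bidirectional fitting with DMSO as baseline.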

[9] = ATG_NFI_CIS: Attagene CIS-FACTORIAL HepG2 Assay for human Nuclear Factor I (NFI) (AID 2282989; active = hit-call score of the fitted dose curve at least 0.9, where 1 is the maximum; inactive = score below 0.9); conditions: HepG2 cis-regulatory reporter, NFI response element transcription; actives raise or lower the signal
In short: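 Cells: human liver HepG2, transiently transfected with promoter-regulated reporter transcription units. Exposure 24 h. Detection: fluorescent RT-PCR products separated by capillary electrophoresis, normalised to DMSO negative control.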

[10] = ATG_M_61_TRANS: Attagene TRANS-FACTORIAL HepG2 Assay for M61 Transcription Factor (Internal Marker) (AID 2282988; active = hit-call score of the fitted dose curve at least 0.9, where 1 is the maximum; inactive = score below 0.9); conditions: HepG2 Attagene TRANS M61 internal marker reporter
Procedure: ATG_TRANS is a cell-based, multiplexed-readout assay that uses HepG2, a human liver cell line, with measurements taken at 24 hours after chemical dosing in a 24-well plate.ATG_M_61_TRANS is one of 30 assay component(s) measured or calculated from the ATG_TRANS assay. It is designed to make measurements of mRNA induction, a form of inducible reporter, as detected with fluorescence intensity signals by Reverse transcription polymerase chain reaction (RT-PCR) and Capillary electrophoresis technology.Data from the assay component ATG_M_61_TRANS was analyzed into 1 assay endpoint. This assay endpoint, ATG_M_61_TRANS, was analyzed in the positive analysis fitting direction relative to DMSO as the negative control and baseline of activity. […] Furthermore, this assay endpoint can be referred to as a secondary readout, because this assay has produced multiple assay endpoints where this one serves a background control function. […]
Human liver HepG2 cells are transiently transfected with multiple reporter transcription units (MRTUs) in 6-well plates using FuGene 6 reagent (Roche; 3 ml FuGene/1 mg DNA). […] A major difference between the CIS and TRANS system is that in CIS activities of endogenous TFs are measured, whereas the TRANS assay evaluates changes in activities of exogenous, chimeric NR-Gal4 proteins. […]

Measured: AC50

O=C(c1ccc(O)cc1O)c1ccc(O)cc1O
inactive: [1] | [2] | [3] | [4] | [5] | [6] | [7] | [8] | [9]
active: [8] 46.5 µM

COC(=O)c1ccc(CNS(C)(=O)=O)cc1S(=O)(=O)NC(=O)Nc1nc(OC)cc(OC)n1
inactive: [1] | [2] | [3] | [4] | [8] | [9]

c1ccc(Nc2ccccc2)cc1
not listed: [6] | [7] | [10]
inactive: all other assays above

Cc1nn(C)c(Oc2ccccc2)c1C=NOCc1ccc(C(=O)OC(C)(C)C)cc1
inactive: [3] | [5] | [6] | [8]
active: [1] 1.31 µM | [2] 1.88 µM | [9] 42.4 nM

COC(=O)c1c(Cl)nn(C)c1S(=O)(=O)NC(=O)Nc1nc(OC)cc(OC)n1
not listed: [6] | [7] | [10]
inactive: all other assays above

CC(=O)S[C@@H]1CC2=CC(=O)CC[C@]2(C)[C@H]2CC[C@@]3(C)[C@@H](CC[C@@]34CCC(=O)O4)[C@H]12
not listed: [7] | [10]
inactive: all other assays above

OB(O)O
not listed: [4] | [7] | [10]
inactive: all other assays above

CC1(C)C(C=C(Cl)Cl)C1C(=O)OCc1cccc(Oc2ccccc2)c1 (centres undefined)
not listed: [4] | [5] | [10]
inactive: all other assays above

O=C(O)C1(C(=O)Nc2ccc(Cl)cc2Cl)CC1
not listed: [4] | [6] | [10]
inactive: all other assays above

CC(C)CCCCCCc1ccc(O)cc1
inactive: [1] | [2] | [3] | [4] | [5] | [6] | [8] | [10] | [9]
active: [1] 11.1 µM | [2] 51.1 µM | [4] 50.3 µM | [5] 53.4 µM | [6] 11.1 µM | [8] 15.7 µM | [9] 15800 nM

COc1nc(C)nc(NC(=O)NS(=O)(=O)c2ccccc2OCCCl)n1
active: [1] 17.1 µM | [2] 25.6 µM
inactive: [2] | [3] | [4] | [6] | [8] | [9]

CCCCOC(=O)C(C)Oc1ccc(Oc2ccc(C(F)(F)F)cn2)cc1 (centres undefined)
not listed: [4] | [10]
inactive: all other assays above

C[C@]12CC[C@@H]3c4ccc(O)cc4C[C@@H](CCCCCCCCCS(=O)CCCC(F)(F)C(F)(F)F)[C@H]3[C@@H]1CC[C@@H]2O (some centres undefined)
not listed: [7] | [10]
inactive: all other assays above

CCN(CC)C(=O)c1cccc(C)c1
not listed: [6] | [10]
inactive: all other assays above

CN(C)C(=O)Nc1ccc(Cl)c(Cl)c1
not listed: [7] | [10]
inactive: all other assays above

CCOC(=O)C(C)Oc1ccc(Oc2nc3ccc(Cl)cc3o2)cc1 (centres undefined)
inactive: [1] | [2] | [3] | [6] | [8] | [9]

CCCOC(=O)c1ccc(C(=O)OCCC)nc1
not listed: [10]
inactive: all other assays above

c1ccc2[nH]c(-c3cscn3)nc2c1
active: [1] 27.2 µM
not listed: [10]
inactive: all other assays above

CCCCOC(=O)[C@@H](C)Oc1ccc(Oc2ccc(C(F)(F)F)cn2)cc1
not listed: [4] | [10]
inactive: all other assays above

CC(C)(c1ccc(O)cc1)c1ccc(O)cc1
active: [6] 44 µM | [8] 62.2 µM | [9] 44.2 µM and 37.8 µM
inactive: [1] | [2] | [3] | [4] | [5] | [6] | [8] | [9]

COCCO
not listed: [6] | [7] | [10]
inactive: all other assays above

CCCN(CCC)c1c([N+](=O)[O-])cc(C(F)(F)F)c(N)c1[N+](=O)[O-]
not listed: [5] | [6] | [10]
inactive: all other assays above

CC(C)(C)[C@@H](O)[C@@H](Cc1ccc(Cl)cc1)n1cncn1
inactive: [1] | [2] | [3] | [4] | [8] | [9]

CCCN(CCC)C(=O)SCC
not listed: [6] | [7] | [10]
inactive: all other assays above

S=C([S-])NCCNC(=S)[S-].[Mn+2]
not listed: [5] | [6] | [10]
inactive: all other assays above

CCCCC(CC)CN1C(=O)C2C3C=CC(C3)C2C1=O (centres undefined)
not listed: [4] | [10]
inactive: all other assays above
